Test results published in PubChem BioAssay (EPA / NIEHS).
Results filed as inconclusive are left out. Calls of active or inactive are those of the source. How the source made its calls, unless noted: active means hit-call score of the fitted dose curve at least 0.9, where 1 is the maximum; inactive means score below 0.9.

What was measured:
[1] = target: Paired box protein Pax-6 (Homo sapiens) (UniProt P26367); assay: ATG_Pax6_CIS: Attagene CIS-FACTORIAL HepG2 Assay for human Paired Box 6 (PAX6) (AID 2282956); conditions: HepG2 CIS-FACTORIAL PAX6 reporter transcription, RNA readout; actives raise or lower the signal
Paired box protein Pax-6 (Homo sapiens), sequence (P26367 whole entry, looked up): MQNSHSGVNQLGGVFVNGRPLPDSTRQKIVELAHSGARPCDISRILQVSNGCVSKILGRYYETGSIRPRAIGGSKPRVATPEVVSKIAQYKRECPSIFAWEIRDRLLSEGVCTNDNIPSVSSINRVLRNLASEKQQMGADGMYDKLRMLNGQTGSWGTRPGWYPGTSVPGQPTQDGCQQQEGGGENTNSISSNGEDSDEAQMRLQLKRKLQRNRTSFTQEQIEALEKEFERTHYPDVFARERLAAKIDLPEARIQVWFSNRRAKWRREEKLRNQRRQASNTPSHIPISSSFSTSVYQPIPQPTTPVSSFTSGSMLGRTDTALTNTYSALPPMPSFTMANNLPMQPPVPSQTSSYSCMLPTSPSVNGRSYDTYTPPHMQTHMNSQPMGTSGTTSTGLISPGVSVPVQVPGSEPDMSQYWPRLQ
Procedure, shortened: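 Readout: reporter transcript fluorescence after RT-PCR and capillary electrophoresis. Cells: HepG2, transiently transfected with cis-regulated MRTUs. Exposure 24 h. Gain or loss of signal fitted bidirectionally relative to DMSO.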

[2] = ATG_PXRE_CIS: Attagene CIS-FACTORIAL HepG2 Assay for human Pregnane X Receptor Element (PXRE) (AID 2282957); conditions: HepG2 Attagene CIS-FACTORIAL PXRE reporter, mRNA; actives raise or lower the signal
Procedure, shortened: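 Bidirectional activity, baselined to DMSO, derived from reporter mRNA fluorescence (RT-PCR plus capillary electrophoresis) in HepG2 cells bearing cis-promoter reporter units, 24 h exposure.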

[3] = ATG_PPRE_CIS: Attagene CIS-FACTORIAL HepG2 Assay for human Peroxisome Proliferator-activated Response Element (PPRE) (AID 2282958); conditions: HepG2 PPRE cis-element reporter, Attagene transcription factor profiling; actives raise or lower the signal
Procedure, shortened: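 Read-out: fluorescent reporter mRNA fragments resolved by capillary electrophoresis after RT-PCR. HepG2 cells carried transiently transfected PPRE-driven cis reporter constructs and were dosed for 24 h; gain or loss of signal fitted relative to DMSO.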

[4] = ATG_RORE_CIS: Attagene CIS-FACTORIAL HepG2 Assay for human RAR-related Orphan Receptor Element (RORE) (AID 2282959); conditions: HepG2 Attagene cis-factorial RORE reporter, mRNA; actives raise or lower the signal
Procedure, shortened: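 Readout: fluorescent reporter mRNA by RT-PCR plus capillary electrophoresis, 24 h after dosing transfected HepG2 cells. Endogenous transcription factor activity on a cis promoter element is measured. Gain or loss of signal fitted against DMSO.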

[5] = ATG_Sox_CIS: Attagene CIS-FACTORIAL HepG2 Assay for human SRY-box transcription factor (SOX) (AID 2282960); conditions: HepG2 Attagene cis-factorial SOX reporter, mRNA; actives raise or lower the signal
Procedure, shortened: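 Read-out: fluorescent RT-PCR products of SOX1-linked reporter transcripts resolved by capillary electrophoresis, fitted bidirectionally against DMSO. Transiently transfected HepG2 cells, 24 h after chemical exposure, endogenous transcription factor activity.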

[6] = target: Transcription factor Sp1 (Homo sapiens) (UniProt P08047); assay: ATG_Sp1_CIS: Attagene CIS-FACTORIAL HepG2 Assay for human Specificity Protein 1 (Sp1) (AID 2282961); conditions: HepG2 Sp1 cis-reporter transcription, actives raise or lower the signal
Transcription factor Sp1 (Homo sapiens), sequence (P08047 whole entry, looked up): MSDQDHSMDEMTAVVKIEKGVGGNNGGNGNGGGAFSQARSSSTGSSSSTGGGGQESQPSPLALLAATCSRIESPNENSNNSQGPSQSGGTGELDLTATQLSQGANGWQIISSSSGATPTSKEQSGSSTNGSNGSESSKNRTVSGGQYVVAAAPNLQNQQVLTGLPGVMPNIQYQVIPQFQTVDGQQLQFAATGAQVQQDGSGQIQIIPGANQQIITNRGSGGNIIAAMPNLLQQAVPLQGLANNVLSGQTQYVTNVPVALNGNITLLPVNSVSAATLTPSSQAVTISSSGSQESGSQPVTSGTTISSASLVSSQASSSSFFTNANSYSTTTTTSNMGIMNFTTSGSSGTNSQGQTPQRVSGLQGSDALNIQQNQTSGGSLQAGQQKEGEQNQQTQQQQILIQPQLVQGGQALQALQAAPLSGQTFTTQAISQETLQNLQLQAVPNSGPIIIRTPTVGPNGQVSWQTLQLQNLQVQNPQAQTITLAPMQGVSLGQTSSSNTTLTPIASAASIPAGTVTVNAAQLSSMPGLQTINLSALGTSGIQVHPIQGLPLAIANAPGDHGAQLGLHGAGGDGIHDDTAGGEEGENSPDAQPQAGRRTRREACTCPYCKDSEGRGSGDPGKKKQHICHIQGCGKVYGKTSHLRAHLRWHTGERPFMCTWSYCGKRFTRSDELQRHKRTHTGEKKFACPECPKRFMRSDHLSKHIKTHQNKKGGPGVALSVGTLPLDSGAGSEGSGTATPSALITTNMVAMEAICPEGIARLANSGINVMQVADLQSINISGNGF
Procedure, shortened: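 Read-out: fluorescence of 6-FAM-labeled, HpaI-digested RT-PCR products separated by capillary electrophoresis. HepG2 cells carried transfected cis-element reporter units and were exposed to chemicals for 24 h; gain or loss of signal fitted relative to DMSO.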

[7] = ATG_SREBP_CIS: Attagene CIS-FACTORIAL HepG2 Assay for human Sterol Regulatory Element Binding (SREBP) (AID 2282962); conditions: HepG2 Attagene cis-factorial SREBP reporter, mRNA; actives raise or lower the signal
Procedure, shortened: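 Readout: fluorescent reporter-transcript peaks resolved by capillary electrophoresis after RT-PCR. Cells were human HepG2 carrying transfected cis-promoter reporter constructs, dosed for 24 h. Gain or loss of signal was fitted against DMSO controls.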

[8] = target: Signal transducer and activator of transcription 3 (Homo sapiens) (UniProt P40763); assay: ATG_STAT3_CIS: Attagene CIS-FACTORIAL HepG2 Assay for human Signal Transducer and Activator of Transcription 3 (STAT3) (AID 2282963); conditions: HepG2, Attagene cis-factorial STAT3 reporter transcription; actives raise or lower the signal
Signal transducer and activator of transcription 3 (Homo sapiens), sequence (P40763 whole entry, looked up): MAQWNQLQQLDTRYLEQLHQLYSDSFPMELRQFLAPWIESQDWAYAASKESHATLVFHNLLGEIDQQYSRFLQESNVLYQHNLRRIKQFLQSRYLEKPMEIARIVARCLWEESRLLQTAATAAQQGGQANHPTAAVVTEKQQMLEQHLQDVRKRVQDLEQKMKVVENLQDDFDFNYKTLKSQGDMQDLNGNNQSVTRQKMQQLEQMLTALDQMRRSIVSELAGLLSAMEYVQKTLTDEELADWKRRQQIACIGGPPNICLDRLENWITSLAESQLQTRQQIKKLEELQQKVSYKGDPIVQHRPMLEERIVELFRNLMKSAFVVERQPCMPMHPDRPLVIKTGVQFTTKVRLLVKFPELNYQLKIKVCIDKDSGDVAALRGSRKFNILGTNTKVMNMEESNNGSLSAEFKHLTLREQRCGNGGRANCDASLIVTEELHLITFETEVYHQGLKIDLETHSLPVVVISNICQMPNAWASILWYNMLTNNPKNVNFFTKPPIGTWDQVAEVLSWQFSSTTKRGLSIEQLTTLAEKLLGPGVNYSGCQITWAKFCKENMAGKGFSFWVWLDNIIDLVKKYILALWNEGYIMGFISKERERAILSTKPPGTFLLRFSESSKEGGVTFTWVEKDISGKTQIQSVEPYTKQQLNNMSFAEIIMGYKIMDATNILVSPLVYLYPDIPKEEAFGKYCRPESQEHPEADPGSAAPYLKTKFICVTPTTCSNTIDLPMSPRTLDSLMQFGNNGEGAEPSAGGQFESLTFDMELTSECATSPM
Procedure, shortened: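 Uses human liver HepG2 transiently carrying cis-regulated reporter transcription units. Following 24 h dosing, reporter mRNA induction was detected by RT-PCR and capillary electrophoresis, analysed bidirectionally versus DMSO.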

[9] = ATG_TA_CIS: Attagene CIS-FACTORIAL HepG2 Assay for human TA Basal Promoter (AID 2282964); conditions: HepG2 Attagene CIS-factorial TA basal promoter reporter; actives raise or lower the signal
Procedure, shortened: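 Transfected HepG2, 24 h compound exposure; RNA → RT-PCR → FAM primer extension → HpaI cut → CE fluorescence. Gain/loss-of-signal fitted against DMSO negative control. Background-control readout.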

[10] = ATG_TCF_b_cat_CIS: Attagene CIS-FACTORIAL HepG2 Assay for human T-Cell-Factor with beta-catenin (TCF/b-cat) (AID 2282965); conditions: HepG2 TCF/beta-catenin cis-reporter transcription, actives raise or lower the signal
Procedure, shortened: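 Using capillary electrophoresis as the read-out, labelled reporter cDNA fragments from transiently transfected HepG2 were sized and quantified. Exposure lasted 24 hours; activity in either direction was referenced to DMSO.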

[11] = ATG_TAL_CIS: Attagene CIS-FACTORIAL HepG2 Assay for human TAL Basal Promoter (AID 2282966); conditions: HepG2 Attagene cis-factorial TAL promoter reporter; actives raise or lower the signal;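 further: background control endpoint measuring basal TAL promoter reporter mRNA not a specific factor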
Procedure, shortened: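 Human hepatoma HepG2 cells, transfected with promoter-regulated reporter units, were treated 24 h. Reporter transcript levels, measured through RT-PCR and capillary electrophoresis, were fitted for gain or loss relative to DMSO.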

[12] = ATG_TGFb_CIS: Attagene CIS-FACTORIAL HepG2 Assay for human Transforming Growth Factor (TGF) (AID 2282967); conditions: HepG2 Attagene CIS TGFb reporter, mRNA transcription; actives raise or lower the signal
Procedure, shortened: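 Readout: fluorescently labeled reporter cDNA fragments resolved by capillary electrophoresis after RT-PCR. Transfected HepG2 cells dosed for 24 h; endogenous TF activity at TGFB1-linked cis element; gain or loss fitted relative to DMSO.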

[13] = target: Estrogen receptor (Homo sapiens) (UniProt P03372); assay: ATG_ERa_TRANS: Attagene TRANS-FACTORIAL HepG2 Assay for human Estrogen Receptor alpha (ERa) (AID 2282970; active means hit-call score of the fitted dose curve at least 0.9, where 1 is the maximum); conditions: HepG2 Attagene TRANS ERa GAL4 reporter, mRNA
Estrogen receptor (Homo sapiens), sequence (P03372 whole entry, looked up, the tested form may be a part): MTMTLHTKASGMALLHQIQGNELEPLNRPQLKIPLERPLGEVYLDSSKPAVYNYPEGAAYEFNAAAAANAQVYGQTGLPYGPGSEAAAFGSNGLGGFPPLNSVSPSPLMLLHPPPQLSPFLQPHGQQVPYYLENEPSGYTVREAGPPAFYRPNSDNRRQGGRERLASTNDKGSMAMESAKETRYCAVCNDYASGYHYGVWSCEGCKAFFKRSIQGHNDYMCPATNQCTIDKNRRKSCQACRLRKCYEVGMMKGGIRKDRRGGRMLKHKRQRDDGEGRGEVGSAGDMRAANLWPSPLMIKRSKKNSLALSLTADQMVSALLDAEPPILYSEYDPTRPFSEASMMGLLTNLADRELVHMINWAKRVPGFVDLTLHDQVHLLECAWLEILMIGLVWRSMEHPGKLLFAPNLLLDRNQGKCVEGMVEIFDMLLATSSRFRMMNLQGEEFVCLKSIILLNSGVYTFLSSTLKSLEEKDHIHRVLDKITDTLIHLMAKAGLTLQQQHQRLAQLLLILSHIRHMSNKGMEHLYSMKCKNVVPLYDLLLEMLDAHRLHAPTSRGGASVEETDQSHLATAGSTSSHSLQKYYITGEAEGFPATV
Procedure, shortened: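 Signal derives from fluorescence of labelled reporter PCR fragments separated by capillary electrophoresis. HepG2 cells transiently carrying multiple GAL4-UAS reporter units were treated 24 hours, and induction above DMSO baseline was fitted as activity.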

[14] = ATG_M_19_TRANS: Attagene TRANS-FACTORIAL HepG2 Assay for M19 Transcription Factor (Internal Marker) (AID 2282974; active means hit-call score of the fitted dose curve at least 0.9, where 1 is the maximum); conditions: HepG2 Attagene TRANS-FACTORIAL M19 internal marker reporter
Procedure, shortened: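 24 h chemical exposure of transiently transfected HepG2 (MRTU library). RNA → oligo(dT) RT → PCR → 6-FAM labelling → HpaI cut → CE fluorescence. Positive-direction fit vs DMSO baseline; background internal-marker readout.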

[15] = ATG_GAL4_TRANS: Attagene TRANS-FACTORIAL HepG2 Assay for GAL4 (Internal Marker) (AID 2282976; active means hit-call score of the fitted dose curve at least 0.9, where 1 is the maximum); conditions: HepG2 Attagene TRANS GAL4 internal marker reporter
Procedure, shortened: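 Liver HepG2 line bearing multiplexed GAL4-UAS reporter constructs; 24 h chemical treatment. Transcripts were quantified as fluorescent fragments on capillary electrophoresis after RT-PCR and HpaI cut, with activity fitted upward from DMSO.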

[16] = ATG_VDRE_CIS: Attagene CIS-FACTORIAL HepG2 Assay for human Vitamin D Receptor Element (VDRE) (AID 2282968); conditions: HepG2 VDRE cis-reporter transcription, actives raise or lower the signal
Procedure, shortened: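 Transfected HepG2 reporter cells, chemical treatment 24 h. RNA isolated, cDNA amplified with reporter-specific primers, products analysed by capillary electrophoresis. Endpoint fitted in both directions versus DMSO.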

[17] = target: X-box-binding protein 1 (Homo sapiens) (UniProt P17861); assay: ATG_Xbp1_CIS: Attagene CIS-FACTORIAL HepG2 Assay for human X-box Binding Protein 1 (XBP1) (AID 2282972); conditions: HepG2 XBP1 cis-element reporter, Attagene multiplex; actives raise or lower the signal
X-box-binding protein 1 (Homo sapiens), sequence (P17861 whole entry, looked up, the tested form may be a part): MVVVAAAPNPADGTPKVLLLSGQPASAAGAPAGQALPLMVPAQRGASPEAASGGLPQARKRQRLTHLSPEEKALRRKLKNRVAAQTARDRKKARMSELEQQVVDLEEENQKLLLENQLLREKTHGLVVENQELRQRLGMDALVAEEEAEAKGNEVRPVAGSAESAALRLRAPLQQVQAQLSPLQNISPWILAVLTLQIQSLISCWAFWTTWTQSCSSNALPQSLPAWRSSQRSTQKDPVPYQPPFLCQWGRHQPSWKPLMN
Procedure, shortened: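 Read-out: fluorescent reporter mRNA fragments resolved by capillary electrophoresis after RT-PCR. Human HepG2 liver cells carried transfected cis-promoter reporter units and were exposed to chemicals for 24 hours. Gain or loss of signal fitted relative to DMSO baseline.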

[18] = target: Nuclear receptor subfamily 1 group I member 3 (Homo sapiens) (UniProt Q14994); assay: ATG_CAR_TRANS: Attagene TRANS-FACTORIAL HepG2 Assay for human Constitutive Androstane Receptor (CAR) (AID 2282969; active means hit-call score of the fitted dose curve at least 0.9, where 1 is the maximum;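 further: activators raise reporter mRNA above DMSO so AC50 marks induction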); conditions: HepG2 Attagene TRANS-FACTORIAL CAR reporter
Nuclear receptor subfamily 1 group I member 3 (Homo sapiens), sequence (Q14994 whole entry, looked up, the tested form may be a part): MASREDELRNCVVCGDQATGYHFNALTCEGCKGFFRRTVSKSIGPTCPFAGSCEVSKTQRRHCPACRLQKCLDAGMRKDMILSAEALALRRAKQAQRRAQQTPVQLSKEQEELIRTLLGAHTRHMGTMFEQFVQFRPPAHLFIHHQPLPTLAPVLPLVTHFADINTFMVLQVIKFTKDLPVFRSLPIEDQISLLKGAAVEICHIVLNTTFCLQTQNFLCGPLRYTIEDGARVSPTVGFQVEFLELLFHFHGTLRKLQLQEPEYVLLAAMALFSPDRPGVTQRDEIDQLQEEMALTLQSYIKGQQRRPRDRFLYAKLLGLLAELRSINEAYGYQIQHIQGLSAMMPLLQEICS
Procedure, shortened: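 Steps: transient transfection of HepG2 with multiple GAL4-UAS reporter units; 24 h compound incubation; RNA isolation, RT-PCR, 6-FAM primer extension, HpaI digest; capillary electrophoresis. Gain-of-signal relative to DMSO negative control.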

[19] = target: Steroid hormone receptor ERR1 (Homo sapiens) (UniProt P11474); assay: ATG_ERRa_TRANS: Attagene TRANS-FACTORIAL HepG2 Assay for human Estrogen-Related Receptor alpha (ERRa) (AID 2282971; active means hit-call score of the fitted dose curve at least 0.9, where 1 is the maximum); conditions: HepG2 Attagene TRANS reporter, ERRa transactivation
Steroid hormone receptor ERR1 (Homo sapiens), sequence (P11474 whole entry, looked up, the tested form may be a part): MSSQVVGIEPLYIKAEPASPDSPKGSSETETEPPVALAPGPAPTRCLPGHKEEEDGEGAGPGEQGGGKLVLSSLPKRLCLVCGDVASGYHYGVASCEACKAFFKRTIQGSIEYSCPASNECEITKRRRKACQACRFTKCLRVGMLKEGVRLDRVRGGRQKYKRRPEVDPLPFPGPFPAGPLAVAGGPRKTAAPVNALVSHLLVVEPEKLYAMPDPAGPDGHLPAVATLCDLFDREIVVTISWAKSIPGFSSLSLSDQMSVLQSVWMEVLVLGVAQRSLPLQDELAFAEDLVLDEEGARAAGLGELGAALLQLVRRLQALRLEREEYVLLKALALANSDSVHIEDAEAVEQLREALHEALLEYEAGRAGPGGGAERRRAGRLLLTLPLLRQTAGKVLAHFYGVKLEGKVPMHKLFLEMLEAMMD
Procedure, shortened: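 Signal gain relative to DMSO for an ERRa-Gal4 chimeric receptor, read as reporter mRNA by RT-PCR/capillary electrophoresis. Human HepG2 liver cells, transient multiplex reporter transfection, 24 h chemical exposure.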

[20] = target: Estrogen-related receptor gamma (Homo sapiens) (UniProt P62508); assay: ATG_ERRg_TRANS: Attagene TRANS-FACTORIAL HepG2 Assay for human Estrogen-Related Receptor gamma (ERRg) (AID 2282977; active means hit-call score of the fitted dose curve at least 0.9, where 1 is the maximum;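 further: hits increase reporter signal over DMSO so potencies reflect activators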); conditions: HepG2 Attagene TRANS reporter, ERRg transactivation
Estrogen-related receptor gamma (Homo sapiens), sequence (P62508 whole entry, looked up, the tested form may be a part): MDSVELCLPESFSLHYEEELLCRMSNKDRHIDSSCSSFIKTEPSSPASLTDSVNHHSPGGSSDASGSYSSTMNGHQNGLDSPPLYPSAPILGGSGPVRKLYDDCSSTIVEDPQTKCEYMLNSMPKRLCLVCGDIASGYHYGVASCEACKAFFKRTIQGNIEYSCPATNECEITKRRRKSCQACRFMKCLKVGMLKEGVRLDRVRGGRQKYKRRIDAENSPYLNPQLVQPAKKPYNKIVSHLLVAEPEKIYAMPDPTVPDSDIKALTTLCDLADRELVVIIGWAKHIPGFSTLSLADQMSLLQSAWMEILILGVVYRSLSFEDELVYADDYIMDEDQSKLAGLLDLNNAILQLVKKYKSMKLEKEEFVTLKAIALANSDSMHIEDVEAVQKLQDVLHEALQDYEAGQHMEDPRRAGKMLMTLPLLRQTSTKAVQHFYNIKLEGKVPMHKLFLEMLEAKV
Procedure, shortened: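 Exogenous NR-Gal4 chimera activity was assessed in HepG2 cells bearing transfected GAL4-UAS reporters. After 24 h dosing, total RNA underwent RT-PCR, fluorescent primer extension and HpaI digestion before capillary electrophoresis, with gain of signal scored against DMSO.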

Measured: AC50

NC(=O)c1ccccc1O
not listed: [16] | [17] | [18] | [19] | [20]
inactive: all other assays above

Clc1nc2ccccc2s1
not listed: [13] | [14] | [18] | [19] | [20]
inactive: all other assays above

Cc1ccc(N)c([N+](=O)[O-])c1
not listed: [13] | [15] | [18] | [19] | [20]
inactive: all other assays above

O=C(c1ccc(O)cc1)c1ccc(O)cc1O
active: [2] 35.8 µM | [3] 100 µM | [7] 100 µM | [13] 1.03 µM
not listed: [16] | [19] | [20]
inactive: all other assays above

CCCCCCOC(=O)C(C)CC (stereo unspecified)
not listed: [16]
inactive: all other assays above

C=COCCCC
not listed: [13] | [14] | [18] | [19] | [20]
inactive: all other assays above

CC/C=C\C/C=C\C/C=C\CCCCCCCC(=O)O
active: [1] 100 µM | [2] 181 µM | [3] 40.1 µM | [4] 48.7 µM | [10] 53.6 µM
inactive: [5] | [6] | [7] | [8] | [9] | [11] | [12] | [13]

CC(C)=CCC[C@H](C)CCO
not listed: [14] | [16] | [18] | [19] | [20]
inactive: all other assays above

NC(=O)C1CO1 (stereo unspecified)
not listed: [13] | [15] | [18] | [19] | [20]
inactive: all other assays above

Cc1c(C)c([N+](=O)[O-])c(C(C)(C)C)c([N+](=O)[O-])c1C
active: [2] 1.93 µM
not listed: [15] | [16] | [20]
inactive: all other assays above

O=c1[nH]c(=O)c2[nH]c(=O)[nH]c2[nH]1
not listed: [14] | [15] | [16] | [18] | [19] | [20]
inactive: all other assays above

CCCCCCC1(C)CCC(=O)O1 (stereo unspecified)
active: [2] 30.3 µM
not listed: [14] | [15] | [16] | [19] | [20]
inactive: all other assays above

CCCCCCCCCCCCCOP(=O)(O)O
active: [2] 7.54 µM
not listed: [12] | [15] | [19] | [20]
inactive: all other assays above
